Only some compounds are listed: those with a hit (about 3.2% of all), similar ones and a draw of the others.
Mcl1 Bid PPI = Mcl-1/Bid binding inhibitors, primary screen, biochemical, TR-FRET, 1536-well; TR-FRET Mcl-1/Bid-Dy647 peptide binding; Induced myeloid leukemia cell differentiation protein Mcl-1 (Homo sapiens), Q07820; 220,000 tested, 0.97% active; inhibition, % at 21.7 µM; AID 1021, 2008;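 active = compounds that cut the binding signal by more than half at the single screening dose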;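 note: His-tagged Mcl-1 with europium anti-His antibody binding Bid BH3 peptide; 0% = Mcl-1 plus peptide wells and 100% = peptide-only wells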
Target sequence (Q07820 whole entry, looked up): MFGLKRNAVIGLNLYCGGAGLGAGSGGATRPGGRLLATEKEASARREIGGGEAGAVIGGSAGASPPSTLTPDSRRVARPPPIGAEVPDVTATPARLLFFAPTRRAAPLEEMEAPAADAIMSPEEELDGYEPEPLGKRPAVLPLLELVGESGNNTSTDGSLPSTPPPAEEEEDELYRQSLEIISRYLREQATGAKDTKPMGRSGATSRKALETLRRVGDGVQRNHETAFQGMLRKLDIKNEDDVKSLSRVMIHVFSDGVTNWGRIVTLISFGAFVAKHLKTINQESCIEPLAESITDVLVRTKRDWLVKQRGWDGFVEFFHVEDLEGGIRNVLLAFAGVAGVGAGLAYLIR
p47phox inh = p47phox/p22phox peptide binding inhibitors, primary screen, biochemical, uHTS, NADPH oxidase regulatory subunit; Neutrophil cytosol factor 1 (Homo sapiens), P14598; fluorescence polarization, 2 h; inhibition, % at 24.7 µM; 220,000 tested, 0.53% active; AID 1274, 2008;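 active = inhibition above about 30%, limit read from the data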;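 note: 0% = p47phox with labelled peptide and 100% = labelled peptide alone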
Target sequence (P14598 whole entry, looked up): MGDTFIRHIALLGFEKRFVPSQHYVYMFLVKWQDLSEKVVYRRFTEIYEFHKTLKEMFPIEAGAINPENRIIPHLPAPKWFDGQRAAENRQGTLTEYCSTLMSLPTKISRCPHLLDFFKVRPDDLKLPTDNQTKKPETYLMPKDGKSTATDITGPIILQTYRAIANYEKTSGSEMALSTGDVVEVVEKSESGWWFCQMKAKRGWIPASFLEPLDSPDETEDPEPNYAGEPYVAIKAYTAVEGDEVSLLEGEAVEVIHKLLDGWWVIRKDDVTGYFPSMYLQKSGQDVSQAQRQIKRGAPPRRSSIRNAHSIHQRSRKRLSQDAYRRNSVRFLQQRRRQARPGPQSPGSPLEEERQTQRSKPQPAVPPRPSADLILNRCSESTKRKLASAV
Bim-Mcl-1 = inhibitors of Bim peptide binding to Mcl-1, primary screen, biochemical, bead-based flow cytometry, multiplex; Bim peptide-Mcl-1 binding; inhibition, % at 10 µM; 190,000 tested, 0.1% active; in the data active = inhibition above about 40%;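 note: 0% = no compound tracer wells and 100% = peptide blocker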
14-3-3 Bad inh = inhibitors of 14-3-3 zeta/Bad binding, primary screen, biochemical, TR-FRET, bovine 14-3-3 zeta; TR-FRET 14-3-3zeta/Dy647-pBad peptide displacement, 1 h; 14-3-3 protein zeta/delta (Bos taurus), P63103; 220,000 tested, 0.71% active; AID 781, 2007; inhibition, % at 21.7 µM;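 active = inhibition above about 70%, limit read from the data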;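 note: 0% = full 14-3-3 plus peptide FRET controls and 100% = background without 14-3-3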
Mcl1 Noxa PPI = Mcl-1/Noxa binding inhibitors, primary screen, biochemical, TR-FRET, 1536-well; 220,000 tested, 1.5% active; AID 1022, 2008; TR-FRET Mcl-1/Noxa peptide binding, 2 h; inhibition, % at 21.7 µM; Induced myeloid leukemia cell differentiation protein Mcl-1 (Homo sapiens), Q07820;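 active = compounds that cut the protein-peptide binding signal by more than 50% relative to plate controls in a single-dose test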;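 note: His-tagged Mcl-1 with rhodamine Noxa BH3 peptide and terbium anti-His antibody; 0% = Mcl-1 plus Noxa peptide wells and 100% = peptide-only wells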
An asterisk follows results filed as active; . = no result shown; [ ] = another dose, or the depositor's remark.

SMILES | Mcl1 Bid PPI | p47phox inh | Bim-Mcl-1 | 14-3-3 Bad inh | Mcl1 Noxa PPI
Cc1ccc(-c2csc(N3N=C(c4ccccc4)/C(=C\c4ccc(N(C)C)cc4)C3=O)n2)cc1 | -79.3 | 51.2* | 2.0 | -24.8 | -6.1
O=C(c1ccccc1)N1CCN(C2CCCCCC2)CC1 | 66.4* | -5.5 | -1.0 | 72.3* | 27.0
COc1ccc(NN=Nc2nc3c([nH]2)c(=O)n(C)c(=O)n3C)cc1 | 5.5 | 6.5 | . | -18.3 | 67.4*
CCOC(=O)CSC(=S)NC(=O)c1ccc(OC)cc1 | -94.7 | -57.3 | -7.0 | 9.0 | 55.6*
O=C(NC(=S)NCc1cccnc1)c1ccc([N+](=O)[O-])cc1 | 70.6* | 4.4 | -2.0 | -18.9 | 3.2
CCOC(=O)C1=C(c2ccccc2)NC(=O)NC1c1ccc(N(C)C)cc1 (centres undefined) | 0.0 | -7.7 | -1.0 | 45.0 | 61.1*
O=C(O)C1=C[C@H](C2CC2)C[C@H](OCCCCO)O1 | -13.3 | . | 44.0* | -1.9 | -21.3
Cc1ccc(/C=C/C(=O)NCc2ccco2)o1 | -55.9 | -8.2 | -3.0 | -12.1 | 31.9
CC(=O)OCCn1c(C)[n+](CCOC(C)=O)c2cc(Cl)c(Cl)cc21 | 3.4 | -5.5 | -5.0 | 3.3 | 22.4
CN1CCN(CC(=O)Nc2ccc(OCc3ccccc3)cc2)CC1 | 44.5 | -1.1 | 0.0 | 86.9* | 33.1
O=C(CN(C(=O)CNC(=O)c1ccco1)c1ccc2c(c1)OCO2)NC1CCCCC1 | 82.9* | -10.6 | 1.0 | -15.4 | 16.1
Cc1ccc(C(=O)NCC(=O)OCC(=O)Nc2ccccc2C#N)s1 | 11.2 | -2.6 | 2.0 | 2.7 | 13.1
CC(=O)c1cccc(NC(=O)C2CCN(C(=O)c3ccc([N+](=O)[O-])cc3)CC2)c1 | 73.4* | -13.6 | -2.0 | -6.7 | 9.2
Cc1cc(NC(=O)/C(C#N)=C/c2ccco2)n(-c2ccccc2)n1 | -22.7 | -12.9 | -2.0 | -5.5 | 8.0
O=S(=O)(Nc1ccccc1)c1ccc2c(c1)CCO2 | 2.1 | -14.3 | . | 1.4 | 3.7
CC12CCC(C(=O)Nc3nc4ccc(Br)cc4s3)(OC1=O)C2(C)C (centres undefined) | -9.0 | -7.1 | -1.0 | 8.8 | 16.7
O=c1nc(Nc2ccccc2)sc2ccc([N+](=O)[O-])cc12 | 2.3 | 22.2 | -11.0 | 44.8 | 54.4*
COc1cc(NC(=O)c2ccc([N+](=O)[O-])cc2)ccc1NC(=O)C(C)C | 0.4 | . | -9.0 | 2.0 | -19.7
CSc1nc(Cl)c(C#N)c(-c2ccc(C)cc2)n1 | 20.4 | -3.4 | -2.0 | 77.2* | 3.3
C/C(=C\c1ccco1)C1C(C#N)=C(N)Oc2n[nH]c(-c3ccccc3)c21 (centres undefined) | 4.8 | -17.3 | 2.0 | -14.6 | 69.2*
C=CCN1C(C(=O)c2ccccc2)=C(OC(=O)COc2ccccc2)c2ccccc2S1(=O)=O | -0.4 | -12.7 | 0.0 | 76.6* | 0.0
O=C(N/N=C/c1ccc[nH]1)c1cc(-c2ccc(Cl)cc2)nc2ccccc12 | -38.3 | -24.8 | 0.0 | -11.4 | 8.7
Cc1ccc(C(=O)n2nc(C#N)c(C#N)c2N)cc1 | 3.7 | -11.8 | . | 2.8 | 10.3
Cc1cccn2c(=O)c3cc(C#N)c(=NC(=O)c4ccco4)n(Cc4ccco4)c3nc12 | -19.7 | -20.3 | . | -5.2 | 40.3
C=CCc1cccc(/C=N/NC(=O)CCCNc2ccc(C)cc2)c1O | -17.8 | 94.2* | -6.0 | 5.3 | 33.5
SMILES | Mcl1 Bid PPI | p47phox inh | Bim-Mcl-1 | 14-3-3 Bad inh | Mcl1 Noxa PPI
COc1ccc(NC(=S)Nc2ccc3nccnc3c2)cc1 | -52.5 | -19.3 | -1.0 | -7.2 | 51.8*
COC(=O)c1sccc1NC(=S)N(C)C1CCCCC1 | -39.6 | -5.5 | -5.0 | -3.4 | 2.6
COC(=O)C1=C(C)N(Cc2ccc(OC)cc2)C(=O)C1 | -1.5 | 4.2 | 0.0 | 13.5 | 11.8
CCOC(=O)c1sc2nc(N3CCOCC3)c3c(c2c1N)CCCC3 | -22.7 | -9.2 | 3.0 | 3.1 | -0.5
O=C(CN1CCOCC1)Nc1c2c(nc3ccccc13)N(Cc1ccccc1)CC2 | 45.4 | -4.5 | -2.0 | 76.7* | 25.9
Cc1ccc(-n2c(O)c(C=Nc3ccccc3-c3n[nH]c(=S)[nH]c3=O)c3ccccc3c2=O)cc1C | -94.1 | -19.5 | -3.0 | -5.4 | 100.6*
CCCN1CCC(NC(=S)Nc2ccc(C(=O)OCC)cc2)CC1 | 84.3* | -10.9 | -5.0 | -6.4 | 0.2
O=C(Nc1nc(-c2ccccn2)cs1)c1ccc(Cl)s1 | -51.1 | -21.7 | 0.0 | 1.8 | -81.8
C/C(N)=C(/C#N)C(=O)COC(=O)[C@@H](NC(=O)c1ccccc1Cl)C(C)C | -4.4 | -9.8 | 2.0 | -2.1 | 3.3
CSc1cccc(NC(=S)N(CCC(C)C)C(C)c2ccncc2)c1 (centres undefined) | -145.9 | -9.2 | . | -3.2 | -9.0
CC1(C)NC(=O)N(CC(=O)OCC(=O)Nc2cc(S(=O)(=O)N3CCCCCC3)ccc2Cl)C1=O | -15.3 | -11.8 | 0.0 | -2.1 | -7.2
Cc1nn(CCC(N)=O)c2nc(-c3cccs3)cc(C(F)(F)F)c12 | -14.6 | -7.3 | -5.0 | -9.1 | -15.7
O=C(CN1CCN(CCO)CC1)Nc1ccccc1 | 20.7 | 6.9 | -1.0 | 73.3* | 37.0
Cc1cccc(-c2n[nH]c(=S)n2/N=C/c2ccc(C)s2)c1 | -32.9 | -8.8 | 4.0 | -1.0 | 69.0*
COCC1=C(C(=O)OC)C(c2cccs2)n2ncnc2N1 (centres undefined) | -14.6 | -16.2 | . | 3.4 | 8.7
CC(C)OC(=O)CC(=O)c1sc2nc3c(cc2c1N)CN(C)CC3 | -15.9 | -5.3 | 6.0 | 4.8 | 57.0*
COc1cnc(SCCC(F)=C(F)F)[nH]c1=O | -23.7 | -3.5 | -7.0 | -6.4 | 4.3
COc1ccccc1/C=C/C=c1\sc2nc(=O)c(Cc3ccccc3)nn2c1=O | -34.5 | -50.8 | . | 3.3 | 50.9*
O=c1c2c(nc3cc(-c4ccc(F)cc4)[nH]n13)CCCC2 | -23.8 | 1.6 | 0.0 | -0.2 | 51.5*
CCCOc1ccc(/C=c2\sc3nc(-c4ccco4)nn3c2=O)cc1OCC | -12.5 | -51.7 | -4.0 | -18.4 | 11.5
O=S(=O)(Nc1ccncc1Cl)c1cc(Cl)ccc1Cl | -17.1 | -7.3 | . | 2.4 | -16.9
Cc1ccc(/C=N/NC(=O)c2ccc3nc[nH]c3c2)o1 | -7.5 | 3.0 | . | -6.4 | 55.3*
Cc1ccc(OCC(O)CN2CCN(Cc3ccc4c(c3)OCO4)CC2)c(C)c1 (centres undefined) | 12.8 | 0.5 | -2.0 | 77.1* | -0.1
Cc1ccc(C)c(NC(=O)C2CCCN2/C=C/C(=O)C(F)(F)F)c1 (centres undefined) | 72.1* | -2.5 | -2.0 | -5.5 | -7.0
